RecA splice inh – Mtb RecA intein splicing inhibitors, primary screen, biochemical, fluorescence, HTS; cell-free RecA intein splicing; inhibition, % (concentration not given with the values); actives 0.75% (n = 290,000); AID 2221, 2009; in the data active = inhibition above about 30%
BioA inh – M. tuberculosis BioA enzyme inhibitors, primary screen, biochemical, plate reader, single point, HTS; 7,8-diaminopelargonic acid synthase BioA (Mycobacterium tuberculosis); purified M. tuberculosis BioA enzyme; inhibition, % at 9.99 µM; actives 0.096% (n = 360,000); in the data active = inhibition above about 40%
Mtb betalactam – beta-lactam sensitization of Mtb H37Rv, H37Rv. M. tuberculosis H37Rv growth with meropenem, percent inhibition. inhibition, % at 25 µM. actives 0.27% (n = 330,000); call rule not given here;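 note: growth measured after seven days incubation then overnight dye step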
CCHF vOTU inh-1 – CCHFV vOTU protease inhibitors, primary screen, biochemical, Pep-AMC substrate, fluorescence | Crimean-Congo hemorrhagic fever virus L polyprotein viral ovarian tumor (vOTU) protease … | actives 0.55% (n = 370,000) | inhibition, % at 11.5 µM
BJeLR lethal – MLPCN primary cell-based screen for lethality selective to Ras in HRASV12 cells. BJeLR (HRASV12) viability, CellTiter-Glo ATP luminescence, 48 h. inhibition, % (test concentration not listed). actives 0.17% (n = 300,000). AID 1554, 2009; in the data active = inhibition above about 50%
Yp Topo-I inh – Yersinia pestis topoisomerase I inhibitors, primary screen, biochemical, cleavage product accumulation, plate reader, single point | Y. pestis Topo-I cleavage product accumulation | AID 504884, 2011 | actives 0.064% (n = 360,000) | activity, % at 10 µM | DNA topoisomerase I (Yersinia pestis CO92); in the data active = activity above about 50%, passing the limit was not always enough
CCHF vOTU inh-2 – CCHFV vOTU protease inhibitors, confirmation, biochemical, Pep-AMC substrate, fluorescence; shares compounds with CCHF vOTU inh-1; Recombinant CCHFV vOTU; inhibition, % at 11.5 µM; actives 17% (n = 1,900); AID 686976, 2013
Of the large screens only hits and unclear results are named; the others gave an inactive call (follow-up assays come after a bar, where shown). This is a sample that favours compounds with a hit; in the whole collection about 1.1% have one here. Cut-off read from the data, not from the text of the source, unless noted: active = inhibition above about 30%; inactive = the rest.

O=c1[nH]c(=S)[nH]c2c1C(c1ccc(Br)cc1)c1c([nH]c(=S)[nH]c1=O)O2	CCHF vOTU inh-1 43.4 | CCHF vOTU inh-2 40.7
CNC(=O)C[C@@H]1CC[C@H]2[C@@H](COc3ccc(NC(=O)c4ccccc4Cl)cc3C(=O)N2C)O1	none (no result: RecA splice inh, Mtb betalactam, CCHF vOTU inh-1, BJeLR lethal, Yp Topo-I inh)
C[n+]1c(-c2ccccc2)cc2c(=Cc3ccccc3)c3ccccc3n21	CCHF vOTU inh-1 83 (no result: RecA splice inh, BioA inh, Mtb betalactam, BJeLR lethal) | CCHF vOTU inh-2 78
CCc1nnc(NS(=O)(=O)c2ccc(NC(=O)/C=C/c3ccccc3Cl)cc2)s1	CCHF vOTU inh-1 35.3 (no result: BioA inh) | CCHF vOTU inh-2 inactive
COCCn1c(SCC(=O)NN2C(=O)NC(C)(c3ccccc3)C2=O)nnc1-c1ccncc1 (stereo unspecified)	CCHF vOTU inh-1 34.8 (no result: RecA splice inh, BJeLR lethal) | CCHF vOTU inh-2 inactive
CCN1/C(=C/c2ccc3cc(C)ccc3[n+]2CC)Sc2ccccc21	CCHF vOTU inh-1 31 (no result: BioA inh, BJeLR lethal) | CCHF vOTU inh-2 inactive
Cc1cc(NS(=O)(=O)c2ccc(NC(=O)c3oc4ccccc4c3C)cc2)no1	CCHF vOTU inh-1 31 | CCHF vOTU inh-2 inactive
O=C(NCc1ccccc1)c1ccc2nc(-c3ccco3)c(-c3ccco3)nc2c1	CCHF vOTU inh-1 48.8 | CCHF vOTU inh-2 inactive
CCOC(=O)CSc1nc2c(c(=O)n1-c1ccc(OCC)cc1)SCC2	none
CC(=O)N(C)C[C@H]1Oc2ncc(-c3ccc(C#N)cc3)cc2C(=O)N([C@@H](C)CO)C[C@@H]1C	none (no result: RecA splice inh, Mtb betalactam, CCHF vOTU inh-1, BJeLR lethal, Yp Topo-I inh)
CC1=C(C#N)C(c2ccc(O)cc2)C2=C(CCCC2=O)N1 (stereo unspecified)	none
CC1(C)Cc2c(c(-c3ccco3)[nH]c(=O)c2C#N)CS1	CCHF vOTU inh-1 31.9 | CCHF vOTU inh-2 inactive
COc1ccc(NC(=O)N(C)C[C@H]2Oc3c(NC(=O)C4CCCCC4)cccc3C(=O)N([C@@H](C)CO)C[C@H]2C)cc1	none (no result: RecA splice inh, Mtb betalactam, CCHF vOTU inh-1, BJeLR lethal, Yp Topo-I inh)
C[C@@H]1CN([C@H](C)CO)C(=O)c2cc(C3=CCCC3)cnc2O[C@@H]1CN(C)C(=O)NC1CCCC1	none (no result: RecA splice inh, Mtb betalactam, CCHF vOTU inh-1, BJeLR lethal, Yp Topo-I inh)
CO[C@@H]1CN(C)C(=O)c2ccc(NC(=O)NC(C)C)cc2OC[C@@H](C)N(C(=O)NC(C)C)C[C@@H]1C	none (no result: RecA splice inh, Mtb betalactam, CCHF vOTU inh-1, BJeLR lethal, Yp Topo-I inh)
O=C(N[C@H]1CC[C@H](CCn2cc(-c3ccccc3F)nn2)O[C@H]1CO)c1ccc2c(c1)OCO2	none (no result: RecA splice inh, Mtb betalactam, CCHF vOTU inh-1, BJeLR lethal, Yp Topo-I inh)
O=C1N=C(N2C=CC(=C3C=CNC=C3)C=C2)/C(=C/N=NC(=O)c2ccccc2)S1	CCHF vOTU inh-1 40.9 | CCHF vOTU inh-2 inactive
O=C(c1ccc2nc(-c3ccco3)c(-c3ccco3)nc2c1)N1CCN(c2ncccn2)CC1	CCHF vOTU inh-1 31.7 | CCHF vOTU inh-2 50.3
Cc1cc(C)c(C2C(C#N)=C(N)Oc3n[nH]c(C)c32)cc1CN1CCOCC1 (stereo unspecified)	none (no result: BioA inh, CCHF vOTU inh-1)
CCN(CC)S(=O)(=O)c1ccc(N2CCN(S(=O)(=O)c3ccccc3)CC2)nc1	none (no result: Mtb betalactam)
Cc1ccc(C(=O)N2CCN3C(=O)c4ccccc4C23c2ccc(Cl)cc2)cc1 (stereo unspecified)	none (no result: BioA inh)
O=[N+]([O-])c1cc(Cl)cc(/C=N/NC(=S)Nc2ccc(S(=O)(=O)N3CCOCC3)cc2)c1O	CCHF vOTU inh-1 39.2 (no result: RecA splice inh) | CCHF vOTU inh-2 inactive
CCOC(=O)C1CCCN(C2=C(NS(=O)(=O)c3ccc(Br)cc3)C(=O)c3ccccc3C2=O)C1 (stereo unspecified)	CCHF vOTU inh-1 76 | CCHF vOTU inh-2 inactive
O=C(NCC[C@@H]1CC[C@H](NC(=O)c2cnccn2)[C@H](CO)O1)Nc1ccc(F)cc1	none (no result: RecA splice inh, Mtb betalactam, CCHF vOTU inh-1, BJeLR lethal, Yp Topo-I inh)
CCSc1nc(=S)cc(C)[nH]1	CCHF vOTU inh-1 31.3 | CCHF vOTU inh-2 inactive
CC(CC(=O)N1CCc2ccccc21)n1cccn1 (stereo unspecified)	CCHF vOTU inh-1 35 | CCHF vOTU inh-2 inactive
Cc1cc(Nc2cccc([N+](=O)[O-])c2)c2cccc(C)c2n1	none (no result: RecA splice inh)
CN(c1ccccc1)c1ccc(/C=C(\CCC(=O)O)c2nc3ccccc3s2)cc1[N+](=O)[O-]	CCHF vOTU inh-1 36 (no result: BioA inh) | CCHF vOTU inh-2 inactive
O=C(NC(=S)Nc1ccc(S(=O)(=O)Nc2nccs2)cc1)c1ccc(F)c(F)c1	CCHF vOTU inh-1 42.1 (no result: BioA inh) | CCHF vOTU inh-2 inactive
O=C1NC(=O)/C(=C/c2cc3c(cc2Br)OCO3)S1	none

Screening data as filed in PubChem BioAssay.
